The record followed here is PubChem BioAssay (Tox21).

Results filed as inconclusive are left out. A call without a number means that no potency is given here. The source holds several records for some structures; these can differ, active in one and inactive in another. Activity calls are given as the source filed them. Calls follow the shape of the dose curve; as a rule, active = well fitted cell-killing curve with a large enough effect in the repeat runs; inconclusive = weak or mixed curves; inactive = flat fitted curve, though single readings scatter. Residues, ends and D or L forms follow the SMILES beside them.
Potency is read from the fitted curve at half-maximal effect.

This assay in a line: qHTS assay to identify small molecule antagonists of the estrogen receptor beta (ER-beta) signaling pathway - cell viability counter screen (AID 1259382). Also: nearly all actives have a fitted effect of over 55% in size. The following applies: ER-beta-UAS-bla HEK293T viability, CellTiter-Glo luminescence, 16 h; series mostly up to 92.4 µM. The text has this: U.S. Tox21 Program National Center for Advancing Translational Sciences [NCATS] NIH Chemical Genomics Center [NCGC] U.S. Environmental Protection Agency [EPA] National Institutes of Environmental Health Sciences [NIEHS] National Toxicology Program [NTP] U.S. Food and Drug Administration [FDA] Tox21 Assay Overview: Estrogen receptor (ER), a nuclear hormone receptor, plays an important role in development, metabolic homeostasis and reproduction. Two subtypes of ER, ER-alpha and ER-beta, have similar expression patterns with some uniqueness in both types. Endocrine disrupting chemicals (EDCs) and their interactions with steroid hormone receptors like ER causes disruption of normal endocrine function. To identify the compounds that inhibit ER signaling, an ER-beta-UAS-bla GripTite cell line (Life Technologies, Madison, WI, USA) containing a beta-lactamase reporter gene under the control of an UAS response element was used to screen Tox21 10K compound library. The cytotoxicity of the Tox21 compound library against the ER-beta-bla cell line was tested in parallel by measuring the cell viability using CellTiter-Glo assay in the same wells.
Tox21 Assay Protocol Summary: ER-beta-UAS-bla HEK293T cells were dispensed at 2,000 cells/4 uL of assay medium containing 2% charcoal stripped FBS per well into black wall/clear-bottom 1536-well plates using a Multidrop Combi (ThermoFisher Scientific, Waltham, MA) dispenser. After the assay plates were incubated at a 37C and 5% CO2 for 6 hr, 23 nL of compounds dissolved in DMSO, positive controls or DMSO only was transferred to the assay plate by a Pintool station (Kalypsys, San Diego, CA), followed by addition of 1 uL (1nM as final concentration) of 17-beta-estradiol (E2) in assay medium using a Flying Reagent Dispenser (FRD, Aurora Discovery, San Diego, CA). The plates were incubated at 37C and 5% CO2 for 16 hr. Then 1 uL of LiveBLAzer B/G FRET substrate was added using a Flying Reagent Dispenser, the plates were incubated at room temperature for 2 hours, and fluorescence intensity was measured by an Envision plate reader (PerkinElmer, Shelton, CT). For cell viability readout that measures cytotoxicity, 4 uL/well of CellTiter-Glo reagent was added into the assay plates using a FRD. After 30 min incubation at room temperature, the luminescence intensity in the plates was measured using a ViewLux (PerkinElmer) plate reader.
In general terms: Quantitative high-throughput screening tests each substance at several concentrations.
Consider `O=C(O)CCCCCCCC(=O)O`, for which the Potency entry is “inactive”.

With `O=C(O)CCC(=O)O`, the Potency result is “inactive”.

In the case of `c1ccc2[nH]ccc2c1`, the Potency was 26.9 µM (active) and inactive.

Regarding `O=C(O)CS`, the Potency result is “inactive”.

Consider `O=c1ccc2ccccc2o1`, for which the Potency entry was “inactive”.

For the molecule `CCOc1ccc(NC(=O)CC(C)O)cc1` (stereo not given), the Potency entry is “inactive”.

Take `O=C(c1ccccc1)C(O)c1ccccc1` (stereo not given): the Potency result is “inactive”.

Take `Nc1ccc(O)c(C(=O)O)c1`: the Potency result was “inactive”.

Consider `O=C1NC(=O)c2ccccc21`, for which the Potency entry was “inactive”.

For `NC(=O)c1cnccn1`, the Potency result was “inactive”.

Regarding `O=C(O)c1cc(N=Nc2ccc(S(=O)(=O)Nc3ccccn3)cc2)ccc1O`, the Potency result was “inactive”.

As to `NC(N)=NC(=O)c1nc(Cl)c(N)nc1N`, the Potency entry is “inactive”.

Consider `O=C(O)c1cccc([N+](=O)[O-])c1`, for which the Potency entry is “inactive”.

With `NS(=O)(=O)c1cc(C(=O)O)c(NCc2ccco2)cc1Cl`, the Potency result is “inactive”.

As for `NC(=O)c1ccccc1O`, the Potency entry was “inactive”.

`NC(=O)NC1NC(=O)NC1=O` (stereo not given): the Potency result was “inactive”.

With `C1N2CN3CN1CN(C2)C3`, the Potency entry is “inactive”.

In the case of `CC1(C)[C@@H]2CC[C@@]1(C)C(=O)C2`, the Potency entry is “inactive”.

Regarding `O=NO`, the Potency result was “inactive”.

`NNC(=O)c1ccncc1`: the Potency entry was “inactive”.

For `O=C(O)c1cccnc1`, the Potency entry was “inactive”.

On to `Nc1ccc(S(=O)(=O)c2ccc(N)cc2)cc1`, for which the Potency result is “inactive”.

In the case of `COC(=O)[C@H](Cc1ccccc1)NC(=O)[C@@H](N)CC(=O)O` (H-Asp-Phe-OMe), the Potency entry was “inactive”.

On to `CCCCOC(=O)CC(CC(=O)OCCCC)(OC(C)=O)C(=O)OCCCC`, for which the Potency entry was “inactive”.

As to `O=C(c1ccccc1)c1ccccc1`, the Potency entry was “inactive”.

For `C[C@]12C=CC(=O)C=C1CC[C@@H]1[C@@H]2[C@@H](O)C[C@@]2(C)[C@H]1CC[C@]2(O)C(=O)CO`, the Potency entry is “inactive”.

`Cn1cc[nH]c1=S`: the Potency entry was “inactive”.

`CCCC(O)C(CC)CO` (stereo not given): the Potency result was “inactive”.

Regarding `CC(O)CO` (stereo not given), the Potency entry was “inactive”.

For the molecule `CC(O)C(=O)O` (stereo not given), the Potency result is “inactive”.

With `OC(Cn1cncn1)(Cn1cncn1)c1ccc(F)cc1F`, the Potency entry is “inactive”.

Turning to `CCCN(CCC)S(=O)(=O)c1ccc(C(=O)O)cc1`, the Potency entry is “inactive”.

For the molecule `Cc1ccc(C)c(OCCCC(C)(C)C(=O)O)c1`, the Potency entry is “inactive”.

Turning to `O=S(=O)(O)NC1CCCCC1`, the Potency result is “inactive”.

With `O=C(O)c1[nH]n(-c2ccc(S(=O)(=O)O)cc2)c(=O)c1N=Nc1ccc(S(=O)(=O)O)cc1`, the Potency entry was “inactive”.

Turning to `CCCNC(=O)NS(=O)(=O)c1ccc(Cl)cc1`, the Potency entry was “inactive”.

`Cc1noc(NS(=O)(=O)c2ccc(N)cc2)c1C`: the Potency entry is “inactive”.

Turning to `Cc1cn([C@H]2C[C@H](N=[N+]=[N-])[C@@H](CO)O2)c(=O)[nH]c1=O`, the Potency entry was “inactive”.

In the case of `Cc1ccccc1C(OCCN(C)C)c1ccccc1` (stereo not given), the Potency result is “inactive”.

Take `Cc1ccc(O)cc1`: the Potency result is “inactive”.
